# From the supplement of paper PMC4022240
# ± gives the standard deviation.
# T1: HaloTag-ATRX ADD domain (163-292)
# T1 chain: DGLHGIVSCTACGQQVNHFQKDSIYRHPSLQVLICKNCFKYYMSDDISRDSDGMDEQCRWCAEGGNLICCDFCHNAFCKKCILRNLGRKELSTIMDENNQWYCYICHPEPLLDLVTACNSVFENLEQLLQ
# B1: H3 1-13 A Rme2s T Kme3 Q T A R K S T G G (peptide)
# chain: ARTKQTARKSTGG
# B2: H3 1-13 A Rme2a T K Q Tph A R K S T G G (peptide)
# chain: ARTKQTARKSTGG
# B3: H3 1-13 A Rme2a T K Q T A R Kme S T G G (peptide)
# chain: ARTKQTARKSTGG
# B4: H3 1-13 A Rme2a T K Q T A R Kme3 S T G G (peptide)
# chain: ARTKQTARKSTGG
# B5: H3 1-13 A Rme2s T Kac Q T A R K S T G G (peptide)
# chain: ARTKQTARKSTGG
# B6: H3 1-13 A Rme2s T Kme Q T A R K S T G G (peptide)
# chain: ARTKQTARKSTGG
# B7: H3 1-13 A Rme2a Tph K Q T A R K S T G G (peptide)
# chain: ARTKQTARKSTGG
# B8: H3 1-13 A Rme2a T K Q T A R Kme2 S T G G (peptide)
# chain: ARTKQTARKSTGG
# B9: H3 1-13 A Rme2s T Kme2 Q T A R K S T G (peptide)
# chain: ARTKQTARKSTG
# B10: H3 1-13 A Rme2a T K Q T A R K S T G G (peptide)
# chain: ARTKQTARKSTGG
# How the values were obtained:
# Test in all cases: peptide microarray binding signal (635 nm), min-max normalized on array (fraction of array maximum); higher = stronger binding
# Details in all cases: peptide region: H3 1-13
# [1] = target: T1, HaloTag-ATRX ADD domain (163-292)
# Procedure: (§1)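 Histone 13-mer peptides were synthesized as cellulose conjugates with a C-terminal 20-atom PEG linker and printed in triplicate on nitrocellulose. The sequence given is the unmodified backbone; PTMs (Kme1/2/3, Kac, Sph/Tph, Rme/Rme2a/Rme2s, Rcit) are listed in the label and the 'peptide modifications' condition. Slides were probed at 4 °C for 1 h with biotin-labelled (HQ)5-HaloTag reader fusions (ATRX-ADD, ING2-PHD) then streptavidin-Alexa647, or with rabbit histone antibodies then anti-rabbit Alexa647. The mean 635 nm signal of the triplicate spots was scaled 0-1 between the lowest and highest values on each array.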
# [2] = target: HaloTag-ING2 PHD (mouse Ing2 200-280)
# Procedure: as §1
# [3] = target: anti-H3K4me3 antibody ab8580
# Procedure: as §1
# [4] = target: anti-H3K9me3 antibody ab8898
# Procedure: as §1
# [5] = peptide modifications: H3R2me2s H3K4me3, binder concentration: 1:2,000 dilution
# [6] = peptide modifications: H3R2me2s H3K4me3, binder concentration: 1:10,000 dilution
# [7] = peptide modifications: H3R2me2a H3T6ph, binder concentration: 1:2,000 dilution
# [8] = peptide modifications: H3R2me2a H3T6ph, binder concentration: 1:10,000 dilution
# [9] = peptide modifications: H3R2me2a H3K9me1, binder concentration: 1:2,000 dilution
# [10] = peptide modifications: H3R2me2a H3K9me1, binder concentration: 1:10,000 dilution
# [11] = peptide modifications: H3R2me2a H3K9me3, binder concentration: 1:2,000 dilution
# [12] = peptide modifications: H3R2me2a H3K9me3, binder concentration: 1:10,000 dilution
# [13] = peptide modifications: H3R2me2s H3K4ac, binder concentration: 1:2,000 dilution
# [14] = peptide modifications: H3R2me2s H3K4ac, binder concentration: 1:10,000 dilution
# [15] = peptide modifications: H3R2me2s H3K4me1, binder concentration: 1:2,000 dilution
# [16] = peptide modifications: H3R2me2s H3K4me1, binder concentration: 1:10,000 dilution
# [17] = peptide modifications: H3R2me2a H3T3ph, binder concentration: 1:2,000 dilution
# [18] = peptide modifications: H3R2me2a H3T3ph, binder concentration: 1:10,000 dilution
# [19] = peptide modifications: H3R2me2a H3K9me2, binder concentration: 1:2,000 dilution
# [20] = peptide modifications: H3R2me2a H3K9me2, binder concentration: 1:10,000 dilution
# [21] = peptide modifications: H3R2me2s H3K4me2, binder concentration: 1:2,000 dilution
# [22] = peptide modifications: H3R2me2s H3K4me2, binder concentration: 1:10,000 dilution
# [23] = peptide modifications: H3R2me2a, binder concentration: 1:2,000 dilution
# [24] = peptide modifications: H3R2me2a, binder concentration: 1:10,000 dilution
binder,measurement,setting,value
B1,peptide microarray binding signal,"[1]; peptide modifications: H3R2me2s H3K4me3, binder concentration: 50 nM",0.00893 ± 9.3e-05
same,peptide microarray binding signal,"[1]; peptide modifications: H3R2me2s H3K4me3, binder concentration: 500 nM",0.0273 ± 0.0066
same,peptide microarray binding signal,"[2]; peptide modifications: H3R2me2s H3K4me3, binder concentration: 10 nM",0.0555 ± 0.0092
same,peptide microarray binding signal,"[2]; peptide modifications: H3R2me2s H3K4me3, binder concentration: 100 nM",0.0641 ± 0.027
same,peptide microarray binding signal,[3]; [5],0.674 ± 0.053
same,peptide microarray binding signal,[3]; [6],0.326 ± 0.034
same,peptide microarray binding signal,[4]; [5],0.228 ± 0.057
same,peptide microarray binding signal,[4]; [6],0.113 ± 0.034
B2,peptide microarray binding signal,"[1]; peptide modifications: H3R2me2a H3T6ph, binder concentration: 50 nM",0.00602 ± 7.4e-05
same,peptide microarray binding signal,"[1]; peptide modifications: H3R2me2a H3T6ph, binder concentration: 500 nM",0.015 ± 0.0011
same,peptide microarray binding signal,"[2]; peptide modifications: H3R2me2a H3T6ph, binder concentration: 10 nM",0.00549 ± 0.00043
same,peptide microarray binding signal,"[2]; peptide modifications: H3R2me2a H3T6ph, binder concentration: 100 nM",0.00964 ± 0.0013
same,peptide microarray binding signal,[3]; [7],0.00198 ± 0.00026
same,peptide microarray binding signal,[3]; [8],0.0032 ± 0.00025
same,peptide microarray binding signal,[4]; [7],0.00112 ± 3.5e-05
same,peptide microarray binding signal,[4]; [8],0.000923 ± 1.9e-05
B3,peptide microarray binding signal,"[1]; peptide modifications: H3R2me2a H3K9me1, binder concentration: 50 nM",0.0646 ± 0.0083
same,peptide microarray binding signal,"[1]; peptide modifications: H3R2me2a H3K9me1, binder concentration: 500 nM",0.138 ± 0.008
same,peptide microarray binding signal,"[2]; peptide modifications: H3R2me2a H3K9me1, binder concentration: 10 nM",0.0387 ± 0.0036
same,peptide microarray binding signal,"[2]; peptide modifications: H3R2me2a H3K9me1, binder concentration: 100 nM",0.0709 ± 0.014
same,peptide microarray binding signal,[3]; [9],0.0175 ± 0.0013
same,peptide microarray binding signal,[3]; [10],0.0118 ± 0.0015
same,peptide microarray binding signal,[4]; [9],0.00838 ± 0.0011
same,peptide microarray binding signal,[4]; [10],0.00675 ± 0.00044
B4,peptide microarray binding signal,"[1]; peptide modifications: H3R2me2a H3K9me3, binder concentration: 50 nM",0.553 ± 0.21
same,peptide microarray binding signal,"[1]; peptide modifications: H3R2me2a H3K9me3, binder concentration: 500 nM",0.325 ± 0.0057
same,peptide microarray binding signal,"[2]; peptide modifications: H3R2me2a H3K9me3, binder concentration: 10 nM",0.0188 ± 0.00063
same,peptide microarray binding signal,"[2]; peptide modifications: H3R2me2a H3K9me3, binder concentration: 100 nM",0.0327 ± 0.0029
same,peptide microarray binding signal,[3]; [11],0.0294 ± 0.003
same,peptide microarray binding signal,[3]; [12],0.0254 ± 0.0048
same,peptide microarray binding signal,[4]; [11],0.328 ± 0.013
same,peptide microarray binding signal,[4]; [12],0.254 ± 0.069
B5,peptide microarray binding signal,"[1]; peptide modifications: H3R2me2s H3K4ac, binder concentration: 50 nM",0.0137 ± 0.00038
same,peptide microarray binding signal,"[1]; peptide modifications: H3R2me2s H3K4ac, binder concentration: 500 nM",0.046 ± 0.0095
same,peptide microarray binding signal,"[2]; peptide modifications: H3R2me2s H3K4ac, binder concentration: 10 nM",0.0299 ± 0.0078
same,peptide microarray binding signal,"[2]; peptide modifications: H3R2me2s H3K4ac, binder concentration: 100 nM",0.0957 ± 0.0077
same,peptide microarray binding signal,[3]; [13],0.00993 ± 0.0029
same,peptide microarray binding signal,[3]; [14],0.00651 ± 0.00097
same,peptide microarray binding signal,[4]; [13],0.0137 ± 0.0005
same,peptide microarray binding signal,[4]; [14],0.00617 ± 0.00064
B6,peptide microarray binding signal,"[1]; peptide modifications: H3R2me2s H3K4me1, binder concentration: 50 nM",0.00815 ± 0.00038
same,peptide microarray binding signal,"[1]; peptide modifications: H3R2me2s H3K4me1, binder concentration: 500 nM",0.0162 ± 0.0009
same,peptide microarray binding signal,"[2]; peptide modifications: H3R2me2s H3K4me1, binder concentration: 10 nM",0.00573 ± 0.00037
same,peptide microarray binding signal,"[2]; peptide modifications: H3R2me2s H3K4me1, binder concentration: 100 nM",0.0481 ± 0.011
same,peptide microarray binding signal,[3]; [15],0.0368 ± 0.009
same,peptide microarray binding signal,[3]; [16],0.0228 ± 0.00057
same,peptide microarray binding signal,[4]; [15],0.00405 ± 0.0004
same,peptide microarray binding signal,[4]; [16],0.00329 ± 0.00019
B7,peptide microarray binding signal,"[1]; peptide modifications: H3R2me2a H3T3ph, binder concentration: 50 nM",0.00567 ± 0.00034
same,peptide microarray binding signal,"[1]; peptide modifications: H3R2me2a H3T3ph, binder concentration: 500 nM",0.0135 ± 0.00068
same,peptide microarray binding signal,"[2]; peptide modifications: H3R2me2a H3T3ph, binder concentration: 10 nM",0.00501 ± 0.00013
same,peptide microarray binding signal,"[2]; peptide modifications: H3R2me2a H3T3ph, binder concentration: 100 nM",0.00737 ± 0.00044
same,peptide microarray binding signal,[3]; [17],0.00262 ± 0.00056
same,peptide microarray binding signal,[3]; [18],0.00434 ± 0.00077
same,peptide microarray binding signal,[4]; [17],0.000755 ± 0.00011
same,peptide microarray binding signal,[4]; [18],0.000577 ± 6.2e-06
B8,peptide microarray binding signal,"[1]; peptide modifications: H3R2me2a H3K9me2, binder concentration: 50 nM",0.169 ± 0.018
same,peptide microarray binding signal,"[1]; peptide modifications: H3R2me2a H3K9me2, binder concentration: 500 nM",0.197 ± 0.0079
same,peptide microarray binding signal,"[2]; peptide modifications: H3R2me2a H3K9me2, binder concentration: 10 nM",0.06 ± 0.00075
same,peptide microarray binding signal,"[2]; peptide modifications: H3R2me2a H3K9me2, binder concentration: 100 nM",0.0848 ± 0.012
same,peptide microarray binding signal,[3]; [19],0.0133 ± 0.0025
same,peptide microarray binding signal,[3]; [20],0.0229 ± 0.0084
same,peptide microarray binding signal,[4]; [19],0.0303 ± 0.0053
same,peptide microarray binding signal,[4]; [20],0.0191 ± 0.0015
B9,peptide microarray binding signal,"[1]; peptide modifications: H3R2me2s H3K4me2, binder concentration: 50 nM",0.00476 ± 0.00032
same,peptide microarray binding signal,"[1]; peptide modifications: H3R2me2s H3K4me2, binder concentration: 500 nM",0.00814 ± 0.00041
same,peptide microarray binding signal,"[2]; peptide modifications: H3R2me2s H3K4me2, binder concentration: 10 nM",0.00967 ± 0.00038
same,peptide microarray binding signal,"[2]; peptide modifications: H3R2me2s H3K4me2, binder concentration: 100 nM",0.0142 ± 0.0012
same,peptide microarray binding signal,[3]; [21],0.0186 ± 0.0024
same,peptide microarray binding signal,[3]; [22],0.01061 ± 5.4e-05
same,peptide microarray binding signal,[4]; [21],0.00287 ± 0.00041
same,peptide microarray binding signal,[4]; [22],0.00225 ± 0.00017
B10,peptide microarray binding signal,"[1]; peptide modifications: H3R2me2a, binder concentration: 50 nM",0.0208 ± 0.00057
same,peptide microarray binding signal,"[1]; peptide modifications: H3R2me2a, binder concentration: 500 nM",0.0355 ± 0.025
same,peptide microarray binding signal,"[2]; peptide modifications: H3R2me2a, binder concentration: 10 nM",0.00889 ± 0.00042
same,peptide microarray binding signal,"[2]; peptide modifications: H3R2me2a, binder concentration: 100 nM",0.0186 ± 0.0037
same,peptide microarray binding signal,[3]; [23],0.0031 ± 0.00032
same,peptide microarray binding signal,[3]; [24],0.0016 ± 7.1e-05
same,peptide microarray binding signal,[4]; [23],0.00127 ± 7.4e-05
same,peptide microarray binding signal,[4]; [24],0.000634
